Among the data in PubChem BioAssay (NCI) are growth values, retold here.

Each structure is given as a SMILES string. Compounds without any hit were thinned out: in the full panel of roughly 83,000, 20% have a hit.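 The test compound was applied at a single concentration to cells in 96-well plates for 48 hours, and percent growth was recorded.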 Values without a mark were called inactive. Activity calls are given as the source filed them. The calls were made as follows: active = growth percent below 10; inactive = the rest.

Holding throughout (assay): NCI-60 one-dose screen, 48 h (100 = growth as untreated, 0 = no growth, -100 = all killed)
What all share (conditions): 10 µM unless noted

For assay [1], the system named is SR leukemia.
Assay [2] relates to RPMI-8226 leukemia.
Assay [3] has as its system OVCAR-8 ovarian.
For assay [4], the system named is OVCAR-5 ovarian.
The test system of assay [5] is OVCAR-4 ovarian.
In assay [6] the test system is SK-OV-3 ovarian.
Assay [7] has as its system IGROV1 ovarian.
For assay [8], the system named is OVCAR-3 ovarian.
In assay [9] the test system is HS 578T breast.
For assay [10], the system named is NCI/ADR-RES ovarian.
Assay [11] concerns T-47D breast.
Assay [12] deals with BT-549 breast.
For assay [13], the system named is MDA-MB-435 melanoma.
For assay [14], the system named is SW-620 colon.
For assay [15], the system named is MCF7 breast.
In assay [16] the test system is HCT-116 colon.
For assay [17], the system named is HCC-2998 colon.
Assay [18] relates to KM12 colon.

Turning to `COc1cc(C2CC(c3ccc(C)cc3)=NN2C=O)ccc1Oc1ccnc2cc(Cl)ccc12` (centres undefined), the growth is 96.6% in assay [1]; 87.8% in assay [2]; 60.3% in assay [3]; 98% in assay [4]; 95.8% in assay [5]; -15.4% (active) in [6]. The growth was 77.2% in assay [7]; 39.5% in assay [8]; 7.47% (active) in assay [9]; 65.8% in [10]; 76% in [11]; 43.8% in assay [12]. Also, the growth in assay [13] is 99%; in [14], 102%; in assay [15], 79.1%; in assay [16], 46.5%; in assay [17] it was 69.6%; in assay [18], 104%.
As to `Oc1ccccc1-c1nnc(COc2ccc(Cl)cc2Cl)o1`, the growth in assay [1] was 36%; in [2] it was 39.4%; in [3], 36.8%; in assay [4] it was 89.1%; in assay [5], 49.3%; in [6], 60.7%. Besides, the growth in [7] is 50.7%; in [8], 20.2%; in [9], 78.2%; in [10] it was 30.6%; in assay [11], 42.6%; in assay [12], 63.3%. Besides, the growth is 63.9% in assay [13]; 51.2% in assay [14]; 20.6% in [15]; 18.2% in assay [16]; 76.8% in assay [17]; 41.5% in assay [18].
Regarding `COc1ccc(/C(C)=N/NC(=O)CSc2nc3ccccc3c(=O)n2CCc2ccc(S(N)(=O)=O)cc2)cc1`, the growth in assay [1] was 40.2%; in assay [2] it was 5.61% (active); in assay [3] it was -12.9% (active); in assay [4] it was 55%; in [5] it was -54.1% (active); in assay [6], -31.8% (active). The growth was 19.1% in assay [7]; 16.6% in [8]; 29.5% in [9]; 79.4% in assay [10]; 22.3% in assay [11]; 64.2% in assay [12]. Moreover, the growth in assay [13] was 16.7%; in assay [14], 54.6%; in assay [15] it was 59.1%; in assay [16], -47% (active); in [17], 74.8%; in assay [18], 25.1%.
As for `COc1ccc2[nH]cc(C3(c4c[nH]c5ccc(OC)cc45)C(=O)Nc4ccc(Cl)cc43)c2c1`, the growth in assay [1] is 7.95% (active); in [2], 36.4%; in [3], 90.4%; in [4], 89.1%; in [5] it was 79.6%; in assay [6], 93.4%. Also, the growth in [7] is 50%; in assay [8], 61.9%; in [9] it was 65.4%; in assay [10] it was 90.1%; in assay [11], 76.4%; in assay [12], 93.7%. The growth is 23.3% in assay [13]; 30% in assay [14]; 61.7% in assay [15]; 64.3% in assay [16]; 58% in assay [17]; 14.8% in assay [18].
`CCn1c(=O)c(C(=O)NCCCO)c(O)c2ccccc21`: the growth is 105% in assay [1]; 122% in [2]; 103% in assay [3]; 116% in assay [4]; 100% in assay [5]; 115% in assay [6]. The growth is 108% in assay [7]; 155% in assay [8]; 92.1% in assay [9]; 111% in assay [10]; 106% in [11]; 150% in assay [12]. For the same molecule, the growth in assay [13] is 106%; in [14], 106%; in assay [15], 95.2%; in [16], 104%; in [17] it was 139%; in assay [18], 120%.
On to `Cc1ccccc1Nc1n[nH]c(Cc2ccccc2)n1`, for which the growth in [1] was 99.7%; in assay [2], 93.8%; in assay [3], 98.1%; in assay [4] it was 111%; in [5], 112%; in [6] it was 105%. For the same molecule, the growth in assay [7] is 107%; in assay [8] it was 106%; in assay [9], 98.9%; in assay [10] it was 106%; in assay [11] it was 101%; in assay [12], 105%. Also, the growth is 107% in assay [13]; 102% in [14]; 99.1% in [15]; 99.9% in [16]; 100% in [17]; 101% in assay [18].
For `Clc1nnc2c3ccccc3ccn12`, the growth is 106% in [1]; 99.6% in assay [2]; 99.1% in [3]; 103% in assay [4]; 111% in assay [5]; 95.1% in assay [6]. The growth was 113% in assay [7]; 112% in [8]; 103% in assay [9]; 112% in assay [10]; 108% in [11]; 97.9% in [12]. Moreover, the growth in [13] is 111%; in assay [14], 96.7%; in assay [15], 107%; in assay [16], 103%; in assay [17], 115%; in [18], 109%.
For `COc1ccc(/C(C)=N/NC(=O)c2ccc(S(C)(=O)=O)cc2)cc1OC`, the growth in [1] is 97.6%; in assay [2] it was 130%; in [3], 110%; in assay [4], 106%; in assay [5], 97.7%; in assay [6], 88.4%. In addition, the growth was 109% in assay [7]; 113% in assay [8]; 100% in assay [9]; 113% in [10]; 82.6% in [11]; 96% in assay [12]. The growth in assay [13] was 112%; in assay [14], 103%; in assay [15], 92.9%; in assay [16], 84.7%; in [17], 104%; in assay [18] it was 103%.
